# Source: PubChem BioAssay (EPA / NIEHS)
# Activity calls are given as the source filed them. The calls were made as follows: active = hit-call score of the fitted dose curve at least 0.9, where 1 is the maximum; inactive = score below 0.9.
# Read-out: Basic fibroblast growth factor (bFGF), FGF2 (gene 2247)
# Assay: BSK_MyoF_bFGF: BioMAP Diversity Plus: MyoF Assay for Basic fibroblast growth factor (bFGF) Biomarker Activity (AID 2284246)
# Settings: primary human lung fibroblasts
# How it was run: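 Human lung fibroblast cultures were dosed and measured 24 h later in 96-well format. bFGF biomarker levels quantified by ELISA, with activity fitted in the positive direction against DMSO.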
Compound,AC50,outcome
O=C1C(Cl)=C(Cl)C(=O)C(Cl)=C1Cl,30.9 µM (active),
CC(C)(c1cc(Cl)c(O)c(Cl)c1)c1cc(Cl)c(O)c(Cl)c1,30.9 µM (active),
COCC(=O)N(c1c(C)cccc1C)N1CCOC1=O,,inactive
CC(C)CCCCCCCOP(=O)(Oc1ccccc1)Oc1ccccc1,20 µM (active),
C=CCN(CC=C)C(=O)C(Cl)Cl,,inactive
c1ccc(Nc2ccc3ccccc3c2)cc1,31 µM (active),
Cc1ccc(OP(=O)(Oc2ccc(C)cc2)Oc2ccc(C)cc2)cc1 (tested in a mixture with another compound),,inactive
O=S(=O)(c1ccccc1)c1ccccc1,,inactive
CC(=O)/C=C/c1ccccc1,,inactive

# Read-out: Collagen IV, COL4A1 (gene 1282)
# Assay: BSK_MyoF_CollagenIV: BioMAP Diversity Plus: MyoF Assay for Collagen IV Biomarker Activity (AID 2284247)
# Settings: primary human lung fibroblasts
# How it was run: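 Primary human lung fibroblasts (MyoF system) dosed 24 h; Collagen IV measured by ELISA. Activity fitted in positive direction against DMSO; cytotoxicity tracked by SRB total-protein staining in parallel cultures.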
Compound,AC50,outcome
O=C1C(Cl)=C(Cl)C(=O)C(Cl)=C1Cl,25 µM (active),
CC(C)(c1cc(Cl)c(O)c(Cl)c1)c1cc(Cl)c(O)c(Cl)c1,,inactive
COCC(=O)N(c1c(C)cccc1C)N1CCOC1=O,,inactive
CC(C)CCCCCCCOP(=O)(Oc1ccccc1)Oc1ccccc1,,inactive
C=CCN(CC=C)C(=O)C(Cl)Cl,,inactive
c1ccc(Nc2ccc3ccccc3c2)cc1,,inactive
Cc1ccc(OP(=O)(Oc2ccc(C)cc2)Oc2ccc(C)cc2)cc1 (tested in a mixture with another compound),,inactive
O=S(=O)(c1ccccc1)c1ccccc1,,inactive
CC(=O)/C=C/c1ccccc1,,inactive

# Read-out: Plasminogen activator inhibitor-1 (PAI1), SERPINE1 (gene 5054)
# Assay: BSK_MyoF_PAI1: BioMAP Diversity Plus: MyoF Assay for Plasminogen activator inhibitor-1 (PAI1) Biomarker Activity (AID 2284256);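 as to outcome: PAI-1 protein level measured by ELISA in fibroblast cultures; PAI-1 read 24 h after compound addition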
# Settings: primary human lung fibroblasts
# How it was run: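 ELISA read-out of PAI-1 from primary human lung fibroblast cultures 24 h after dosing; gain-of-signal fit versus DMSO control.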
Compound,AC50,outcome
O=C1C(Cl)=C(Cl)C(=O)C(Cl)=C1Cl,29.9 µM (active),
CC(C)(c1cc(Cl)c(O)c(Cl)c1)c1cc(Cl)c(O)c(Cl)c1,9.2 µM (active),
COCC(=O)N(c1c(C)cccc1C)N1CCOC1=O,,inactive
CC(C)CCCCCCCOP(=O)(Oc1ccccc1)Oc1ccccc1,12.8 µM (active),
C=CCN(CC=C)C(=O)C(Cl)Cl,,inactive
c1ccc(Nc2ccc3ccccc3c2)cc1,31.6 µM (active),
Cc1ccc(OP(=O)(Oc2ccc(C)cc2)Oc2ccc(C)cc2)cc1 (tested in a mixture with another compound),,inactive
O=S(=O)(c1ccccc1)c1ccccc1,,inactive
CC(=O)/C=C/c1ccccc1,,inactive

# Read-out: Interleukin-8 (IL8), CXCL8 (gene 3576)
# Assay: BSK_MyoF_IL8: BioMAP Diversity Plus: MyoF Assay for Interleukin-8 (IL8) Biomarker Activity (AID 2284261)
# Settings: primary human lung fibroblasts
# How it was run: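 ELISA read-out of IL-8 from primary human lung fibroblasts, 24 h post-dose; positive-direction curve fitting relative to DMSO vehicle baseline.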
Compound,AC50,outcome
O=C1C(Cl)=C(Cl)C(=O)C(Cl)=C1Cl,32 µM (active),
CC(C)(c1cc(Cl)c(O)c(Cl)c1)c1cc(Cl)c(O)c(Cl)c1,34 µM (active),
COCC(=O)N(c1c(C)cccc1C)N1CCOC1=O,,inactive
CC(C)CCCCCCCOP(=O)(Oc1ccccc1)Oc1ccccc1,5.07 µM (active),
C=CCN(CC=C)C(=O)C(Cl)Cl,,inactive
c1ccc(Nc2ccc3ccccc3c2)cc1,,inactive
Cc1ccc(OP(=O)(Oc2ccc(C)cc2)Oc2ccc(C)cc2)cc1 (tested in a mixture with another compound),10.2 µM (active),
O=S(=O)(c1ccccc1)c1ccccc1,,inactive
CC(=O)/C=C/c1ccccc1,,inactive

# Read-out: Decorin, DCN (gene 1634)
# Assay: BSK_MyoF_Decorin: BioMAP Diversity Plus: MyoF Assay for Decorin Biomarker Activity (AID 2284265)
# Settings: primary human lung fibroblasts
# How it was run: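 Human lung fibroblasts in the MyoF system were exposed to compound for 24 h, after which decorin was quantified by ELISA. Activity was fitted in the positive direction relative to DMSO negative control.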
Compound,outcome,AC50
O=C1C(Cl)=C(Cl)C(=O)C(Cl)=C1Cl,inactive,
CC(C)(c1cc(Cl)c(O)c(Cl)c1)c1cc(Cl)c(O)c(Cl)c1,inactive,
COCC(=O)N(c1c(C)cccc1C)N1CCOC1=O,inactive,
CC(C)CCCCCCCOP(=O)(Oc1ccccc1)Oc1ccccc1,,8.75 µM (active)
C=CCN(CC=C)C(=O)C(Cl)Cl,inactive,
c1ccc(Nc2ccc3ccccc3c2)cc1,inactive,
Cc1ccc(OP(=O)(Oc2ccc(C)cc2)Oc2ccc(C)cc2)cc1 (tested in a mixture with another compound),inactive,
O=S(=O)(c1ccccc1)c1ccccc1,inactive,
CC(=O)/C=C/c1ccccc1,inactive,

# Read-out: not listed separately
# Assay: BSK_MyoF_SRB: Viability Assessment in the BioMAP Diversity Plus: MyoF Assay (AID 2284267);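 also: total protein by SRB absorbance in parallel cultures as cytotoxicity measure; cells assessed 24 h after compound addition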
# Settings: primary human lung fibroblasts
# How it was run: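 Human lung fibroblasts, 24 h after chemical dosing; total protein measured by 0.1% sulforhodamine B staining after 10% TCA fixation, read at 560 nm, fitted relative to DMSO baseline.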
Compound,AC50,outcome
O=C1C(Cl)=C(Cl)C(=O)C(Cl)=C1Cl,29.6 µM (active),
CC(C)(c1cc(Cl)c(O)c(Cl)c1)c1cc(Cl)c(O)c(Cl)c1,16.5 µM (active),
COCC(=O)N(c1c(C)cccc1C)N1CCOC1=O,,inactive
CC(C)CCCCCCCOP(=O)(Oc1ccccc1)Oc1ccccc1,11.3 µM (active),
C=CCN(CC=C)C(=O)C(Cl)Cl,,inactive
c1ccc(Nc2ccc3ccccc3c2)cc1,35.5 µM (active),
Cc1ccc(OP(=O)(Oc2ccc(C)cc2)Oc2ccc(C)cc2)cc1 (tested in a mixture with another compound),,inactive
O=S(=O)(c1ccccc1)c1ccccc1,,inactive
CC(=O)/C=C/c1ccccc1,,inactive

# Read-out: Matrix Metallopeptidase 1 (MMP1), MMP1 (gene 4312)
# Assay: BSK_MyoF_MMP1: BioMAP Diversity Plus: MyoF Assay for Matrix Metallopeptidase 1 (MMP1) Biomarker Activity (AID 2284268)
# Settings: primary human lung fibroblasts
# How it was run: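 ELISA readout of MMP1 in primary human lung fibroblast cultures, 24 h post-dosing. Gain of signal versus DMSO vehicle control defines activity. Parallel SRB staining (0.1% after 10% TCA fixation, 560 nm) flags overt cytotoxicity.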
Compound,outcome,AC50
O=C1C(Cl)=C(Cl)C(=O)C(Cl)=C1Cl,inactive,
CC(C)(c1cc(Cl)c(O)c(Cl)c1)c1cc(Cl)c(O)c(Cl)c1,inactive,
COCC(=O)N(c1c(C)cccc1C)N1CCOC1=O,inactive,
CC(C)CCCCCCCOP(=O)(Oc1ccccc1)Oc1ccccc1,,5.17 µM (active)
C=CCN(CC=C)C(=O)C(Cl)Cl,inactive,
c1ccc(Nc2ccc3ccccc3c2)cc1,inactive,
Cc1ccc(OP(=O)(Oc2ccc(C)cc2)Oc2ccc(C)cc2)cc1 (tested in a mixture with another compound),,27.6 µM (active)
O=S(=O)(c1ccccc1)c1ccccc1,inactive,
CC(=O)/C=C/c1ccccc1,inactive,
